Screens: PubChem BioAssay, National Center for Advancing Translational Sciences (NCATS)
SW480 rereplic = A quantitative high throughput screen for small molecules that induce DNA re-replication in SW480 colon adenocarcinoma cells. AID 624297, 2012. SW480 DNA re-replication, Hoechst DNA content imaging, 48 h. actives 1.8% (n = 340,000). Potency, µM (titrated, usually from 46.1 µM), for inactives: top-dose re-replication activation, usual class: activators; note: % of control where 0% means no effect; nearly all actives have a fitted effect of over 55% in size
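Compounds, transferred as 23 nL by pin tool, were incubated with cells for 48 hr; DNA content per nucleus was then quantified by Hoechst staining and fluorescence plate imaging.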
RGS4 inhibitor = Inhibitors of Regulator of G Protein Signaling (RGS) 4: qHTS; Transcreener GDP fluorescence polarization, RGS4-accelerated GTP hydrolysis; Regulator of G-protein signaling 4 (Homo sapiens), P49798; actives 0.039% (n = 390,000); Potency, µM (doses to about 114 µM), for inactives: at the highest dose activity change, negative = inhibition, actives largely listed as inhibitors; note: % is set by controls: 0 for no effect and ±100 for the full control effect; nearly all actives have a fitted effect of over 75% in size
Target sequence (P49798 whole entry, looked up): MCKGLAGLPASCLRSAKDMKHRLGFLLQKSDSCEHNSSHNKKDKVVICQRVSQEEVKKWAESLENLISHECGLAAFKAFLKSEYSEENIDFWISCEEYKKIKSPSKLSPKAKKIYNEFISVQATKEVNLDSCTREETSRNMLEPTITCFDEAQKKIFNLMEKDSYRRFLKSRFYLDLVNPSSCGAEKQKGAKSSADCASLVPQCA
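MLSMR compounds (23 nl, pin-transferred) preincubated 10 min at room temperature with a 500nM (2x) first reagent, then RGS4 at 900nM (2x) plus Transcreener GDP mix added; fluorescence polarization (620/688 nm) read before and after 90 min at 30 °C.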
KB-3-1 tox = qHTS assay for MDR1-selective chemotherapeutics: Primary screen using the parental adenocarcinoma cell KB-3-1; KB-3-1 viability, CellTiter-Glo ATP luminescence, 72 h; Potency, µM (series often up to 46.1 µM), hits mostly cytotoxic; actives 1.4% (n = 400,000); AID 1347075, 2019; note: % is set by controls: 0 for no effect and ±100 for the full control effect; nearly all actives have a fitted effect of over 60% in size
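Using CellTiter-Glo luminescence, growth of non-resistant KB-3-1 adenocarcinoma cells is assessed 72 h after pin-tool compound addition at 37 °C. Normalized responses across the concentration series yield fitted curves.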
TSG101-PTAP inh = qHTS Assay for Iinhibitors of HIV-1 Budding by Blocking the Interaction of PTAP/TSG101; Tumor susceptibility gene 101 protein (Homo sapiens), Q99816; Fluorescence polarization, FITC-PTAP peptide / Tsg101 binding; Potency, µM (highest dose often 115 µM), inactives show at the highest dose activity change, negative = inhibition, usual class: inhibitors; 340,000 tested, under 10 active; active = well fitted inhibition curve with a large enough effect in the main read-out, with a control signal flat, not every such curve was filed as active; inconclusive = small, poorly fitted or top-dose-only effect, or effect the other way, or a change in a side signal; inactive = no such curve, though single readings can be large or run the other way; note: % of control where 0% means no effect
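Compounds were pin-transferred onto Tsg101 binding domain (10 uM final) in HEPES pH 7.5 buffer, then FITC-PTAP peptide was added at 50 nM final. After 20 min at RT, polarization reported peptide displacement across a qHTS concentration series.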
MCF10A rereplic = A quantitative high throughput screen for small molecules that induce DNA re-replication in MCF 10a normal breast cells; MCF 10A DNA re-replication, Hoechst nuclear intensity, 48 h; Potency, µM (top dose mostly 46.1 µM), inactives show at the top dose activity, positive = re-replication, actives largely listed as activators; actives 2.9% (n = 350,000); AID 624296, 2012; note: % of control where 0% means no effect; nearly all actives have a fitted effect of over 50% in size
KB-V1 MDR tox = qHTS assay for MDR1-selective chemotherapeutics: Primary screen using the drug-selected MDR subline cells KB-V1. AID 1347076, 2019. KB-V1 MDR cells viability, CellTiter-Glo, 72 h. actives 3.4% (n = 400,000). Potency, µM (titrated, usually from 46.1 µM), actives largely listed as cytotoxic; note: % is set by controls: 0 for no effect and ±100 for the full control effect; nearly all actives have a fitted effect of over 60% in size
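Compound-treated KB-V1 multidrug-resistant cells, 72 h, 37 degrees C; viability by CellTiter-Glo. Fitted qHTS curves give the values.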
* = called active by the depositor. Only some compounds are listed: those with a hit (about 6.6% of all), similar ones and a draw of the others. Unless noted, calls come from the whole dose curve; as a rule, active = well fitted curve in the direction sought with a large enough effect; inconclusive = small, poorly fitted or top-dose-only effect, or another doubt; inactive = no such curve, though single readings can be large; an effect the other way counts as inactive or inconclusive. Potency is the fitted concentration of half-maximal effect.

For COc1ccc(NC(=S)NCc2ccccc2Cl)c(OC)c1 the results were SW480 rereplic -4%, RGS4 inhibitor 10%, KB-3-1 tox inactive, TSG101-PTAP inh -1%, MCF10A rereplic 7% and KB-V1 MDR tox inconclusive.
For Cc1cccc(C)c1NC(=O)CSc1nc(-c2ccco2)cc(C(F)(F)F)n1 the results were SW480 rereplic 21µM*, RGS4 inhibitor -8%, KB-3-1 tox inactive, TSG101-PTAP inh 2%, MCF10A rereplic 8% and KB-V1 MDR tox inactive.
Screening O=C(NCc1ccccc1Cl)NCc1noc2ccccc12 returned RGS4 inhibitor 0%, KB-3-1 tox inactive and KB-V1 MDR tox inactive.
S=c1[nH]nc(-c2cc(-c3ccccc3)n[nH]2)n1/N=C/C(Br)=C/c1ccccc1 was read as SW480 rereplic inconclusive, RGS4 inhibitor -26%, KB-3-1 tox 15µM*, TSG101-PTAP inh -2%, MCF10A rereplic 3.3µM* and KB-V1 MDR tox inconclusive.
For Cc1ccc(N(C(=O)C(F)(F)F)C(C(=O)NC2CCCCC2)c2cccs2)cc1C (stereo not given) the results were SW480 rereplic -7%, RGS4 inhibitor -2%, KB-3-1 tox inactive, TSG101-PTAP inh 0%, MCF10A rereplic -5% and KB-V1 MDR tox inactive.
For COc1ccc(NC(=O)C2C3C=CC4(O3)C2C(=O)N(CCN2CCCCC2)C4C(=O)NC2CCCC(C)C2C)cc1 (stereo not given) the results were SW480 rereplic 26µM*, RGS4 inhibitor 6%, KB-3-1 tox inactive, TSG101-PTAP inh -3%, MCF10A rereplic inconclusive and KB-V1 MDR tox inactive.
Screening O=CC(=O)c1ccc(Cl)cc1 returned KB-3-1 tox inactive and KB-V1 MDR tox inactive.
Screening O=C1c2ccccc2-c2c1cccc2C(=O)N1CCCCCC1 returned SW480 rereplic 23µM*, RGS4 inhibitor -34%, KB-3-1 tox inconclusive, TSG101-PTAP inh -3%, MCF10A rereplic -2% and KB-V1 MDR tox inactive.
Cc1ccc(NC(=O)c2ccc(-c3nn(C)c(=O)c4ccccc34)cc2)cc1 was read as SW480 rereplic -1%, RGS4 inhibitor -19%, KB-3-1 tox inactive, TSG101-PTAP inh 0%, MCF10A rereplic 4% and KB-V1 MDR tox 21µM*.
`O=C(CSc1nnc(-c2c[nH]c3ccccc23)o1)N(Cc1ccccc1)c1ccc(F)cc1` gave SW480 rereplic -8%, RGS4 inhibitor 6%, KB-3-1 tox inactive, TSG101-PTAP inh -2%, MCF10A rereplic 12% and KB-V1 MDR tox 12µM*.
`O=[N+]([O-])c1cc(Cl)ccc1N1CCCC1` gave SW480 rereplic 3%, RGS4 inhibitor 1%, KB-3-1 tox inactive, TSG101-PTAP inh 2%, MCF10A rereplic 2% and KB-V1 MDR tox inactive.
`CN(C)c1nc(SCCOC(=O)Nc2ccccc2)nc(N(C)C)n1` gave SW480 rereplic -6%, RGS4 inhibitor -2%, KB-3-1 tox inactive, TSG101-PTAP inh -4%, MCF10A rereplic 1% and KB-V1 MDR tox 15µM*.
Screening CCOc1ccc(NC(=O)c2nc(S(=O)(=O)Cc3ccc(F)cc3)ncc2Cl)cc1 returned KB-3-1 tox inactive and KB-V1 MDR tox inconclusive.
